From PubChem
Sampled rows, rich in hits. Any-hit rate of the full collection: about 1.2%.
Yeast superoxide: caloric restriction mimetics inhibiting age-related superoxide in yeast; S. cerevisiae aged cells, superoxide DHE fluorescence; stronger effect = lower value; superoxide response (% of plate mean), % at 10 µM; 330,000 tested, 0.18% active; AID 2690;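 active means superoxide response under a set limit, about three screen SD below normal, cut at about 65% in these data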;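 further: yeast aged for seven days with compound at 30 °C before DHE staining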
VLA-4 inh: inhibition in a human VLA-4 binding assay; VLA-4 expressing cells, ligand binding flow cytometry; inhibition, % (about 7 µM as worked out from the volumes in the protocol); P13612; 330,000 tested, 0.2% active; AID 2557; in the data active means inhibition above about 50%
Target sequence (P13612 whole entry, looked up): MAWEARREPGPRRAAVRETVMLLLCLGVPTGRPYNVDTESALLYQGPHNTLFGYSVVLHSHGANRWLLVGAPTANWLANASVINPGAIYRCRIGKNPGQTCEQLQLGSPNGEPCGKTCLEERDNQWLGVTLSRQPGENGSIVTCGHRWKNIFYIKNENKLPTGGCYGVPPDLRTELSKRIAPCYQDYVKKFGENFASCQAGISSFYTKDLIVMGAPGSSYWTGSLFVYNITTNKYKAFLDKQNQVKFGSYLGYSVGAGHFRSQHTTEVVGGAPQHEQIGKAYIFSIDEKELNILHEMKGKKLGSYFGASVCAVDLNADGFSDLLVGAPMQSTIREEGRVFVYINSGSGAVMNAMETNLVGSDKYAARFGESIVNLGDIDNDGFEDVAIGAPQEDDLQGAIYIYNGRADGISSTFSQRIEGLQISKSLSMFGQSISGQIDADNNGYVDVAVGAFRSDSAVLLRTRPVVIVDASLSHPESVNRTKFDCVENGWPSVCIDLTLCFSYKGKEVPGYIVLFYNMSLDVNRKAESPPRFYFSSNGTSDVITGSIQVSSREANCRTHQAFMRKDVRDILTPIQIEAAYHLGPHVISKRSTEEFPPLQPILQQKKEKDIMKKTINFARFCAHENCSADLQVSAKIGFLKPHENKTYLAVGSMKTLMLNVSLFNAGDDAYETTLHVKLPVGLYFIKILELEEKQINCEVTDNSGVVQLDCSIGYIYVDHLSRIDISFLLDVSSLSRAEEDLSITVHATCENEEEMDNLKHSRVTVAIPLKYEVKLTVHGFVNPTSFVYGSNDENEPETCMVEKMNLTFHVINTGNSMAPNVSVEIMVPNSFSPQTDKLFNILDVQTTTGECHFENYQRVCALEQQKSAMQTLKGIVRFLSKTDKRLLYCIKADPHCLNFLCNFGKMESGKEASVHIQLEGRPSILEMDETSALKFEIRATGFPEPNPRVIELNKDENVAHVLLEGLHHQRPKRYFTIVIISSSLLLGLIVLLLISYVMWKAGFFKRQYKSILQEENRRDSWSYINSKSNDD
Platelet DG rel: modulates dense granule release in human platelets; inhibition, %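 (compounds screened at 7.5 µM in platelet-rich plasma)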; human platelet-rich plasma, SFLLRN dense granule ATP release, luminescence; 300,000 tested, 0.22% active; AID 1663;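 active means mean replicate score, as percent of positive control, at or above 50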
SKN-1 block: inhibitors of C. elegans SKN-1 | inhibition, % at 21.8 µM | C. elegans VP596 Pgst-4::GFP/RFP ratio, acrylamide-induced, 24 h | 360,000 tested, 0.49% active | AID 624304;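 active means interference check ratio from 0.5 to 1.5 plus GFP to RFP signal ratio inhibition reaching or exceeding a fixed threshold, cut at about 30% in these data, passing the limit was not always enough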
ABCB6 inh MLPCN: human ABCB6 transporter inhibition; Q9NP58; K562-ABCB6 porphyrin accumulation, flow cytometry, 1 h; stronger effect = lower value; fluorescence ratio to DMSO, % at 10 µM; 360,000 tested, 0.19% active;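 active means fluorescence ratio to DMSO below 75%, the collection mean minus 3 SD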;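 further: signal is porphyrin accumulated inside mitochondria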
Superoxide pick: yeast aging superoxide inhibition, cherry pick confirmation. shares compounds with Yeast superoxide. S. cerevisiae aging, superoxide DHE fluorescence; stronger effect = lower value. superoxide response (% of plate), % at 10 µM. 850 tested, 1% active. AID 434994;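 active means superoxide signal below 65% of the plate average of sample wells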;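 further: cells aged with compound for 7 days at 30 degrees C before staining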
DHE fluor count: compound alters DHE oxidation or fluorescence in yeast; shares compounds with Yeast superoxide; S. cerevisiae BY4741, flow cytometry; stronger effect = lower value; fluorescence response, % at 10 µM; 850 tested, under 10 active; AID 435000;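 active means fluorescence response below 15%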;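 further: lower means stronger quenching of DHE signal or ROS scavenging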
ABCB6 blocker 1: blocks the human ABCB6 transporter; K562-ABCB6 porphyrin accumulation, flow cytometry, 1 h; stronger effect = lower value; ratio response (% of DMSO), % at 10 µM; 700 tested, under 10 active; shares compounds with ABCB6 inh MLPCN; AID 602430;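 active means repeat-averaged ratio response below 75% of DMSO, the collection mean minus 3 SD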;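 further: median porphyrin fluorescence at 575 nm with 488 nm excitation from mitochondria; lower ratio means less porphyrin signal so ABCB6 inhibition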
Each line names hits and unclear results; the compound was inactive in the other large screens (follow-up assays come after a bar, where shown).

CSCCC(NC(=O)CCC(=O)OC1CC[C@H]2[C@@H]3CC[C@H]4CC(=O)CC[C@]4(C)[C@H]3CC[C@]12C)C(=O)O (some centres not stated)	none | Superoxide pick inactive | DHE fluor count inactive
C[C@]12CCC3C(CC[C@H]4C[C@@H](O)CC[C@]34C)C1C[C@@H](Br)[C@H]2O (some centres not stated)	none (no result: Platelet DG rel) | Superoxide pick inactive | DHE fluor count inactive
CCOc1cc2c(cc1OCC)-n1cccc1C(c1ccccc1OC)NC2 (configuration not stated)	ABCB6 inh MLPCN 73 | ABCB6 blocker 1 inactive
C[C@]12CC[C@H](O)C[C@@H]1CC[C@@H]1[C@@H]2CC[C@]2(C)C(=O)CC[C@@H]12	none
C[C@]12CCC3C(CC[C@H]4C[C@@H](O)CC[C@]34C)C1CC[C@@H]2OC(=O)[C@H](N)CCCCN (some centres not stated)	none (no result: Platelet DG rel) | Superoxide pick inactive | DHE fluor count inactive
CC12CCC3C(CCC4CC(=O)C(C(O)C(F)(F)F)CC43C)C1CCC2O (configuration not stated)	none (no result: Yeast superoxide, VLA-4 inh, Platelet DG rel) | Superoxide pick inactive | DHE fluor count inactive
CCOc1ccc(C2SCC(=O)Nc3c2c(=O)[nH]n3C2CCCCCC2)cc1 (configuration not stated)	Yeast superoxide 61.6 | Superoxide pick inactive | DHE fluor count inactive
C[C@]12CC[C@H](N)CC1=CCC1C2CC[C@@]2(C)C1CC[C@@H]2O (some centres not stated)	none (no result: Platelet DG rel)
C[C@]12CCC3C(CC[C@H]4C[C@@H](O)CC[C@]34C)C1[C@H]1CN=N[C@H]1[C@@H]2O (some centres not stated)	none (no result: Platelet DG rel) | Superoxide pick inactive | DHE fluor count inactive
